# Results filed as inconclusive are left out. Activity calls are given as the source filed them. Unless noted, calls come from the whole dose curve; as a rule, active = well fitted curve in the direction sought with a large enough effect; inconclusive = small, poorly fitted or top-dose-only effect, or another doubt; inactive = no such curve, though single readings can be large; an effect the other way counts as inactive or inconclusive.
# Key:
# [1] = target: Glucocorticoid receptor (Homo sapiens) (UniProt P04150); experiment: qHTS assay for small molecule agonists of glucocorticoid receptor signaling (AID 588532; active = well fitted curve in the direction sought with a large enough effect in the signal ratio, with a control signal flat; the % refers to the signal ratio;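 note: 100% = dexamethasone at 0.1 µM and 0% = DMSO only wells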); conditions: HeLa MMTV-bla, beta-lactamase ratio, agonist, 18 h; stronger effect = higher value; percent of dexamethasone control, DMSO zero
# Glucocorticoid receptor (Homo sapiens), sequence (P04150 whole entry, looked up): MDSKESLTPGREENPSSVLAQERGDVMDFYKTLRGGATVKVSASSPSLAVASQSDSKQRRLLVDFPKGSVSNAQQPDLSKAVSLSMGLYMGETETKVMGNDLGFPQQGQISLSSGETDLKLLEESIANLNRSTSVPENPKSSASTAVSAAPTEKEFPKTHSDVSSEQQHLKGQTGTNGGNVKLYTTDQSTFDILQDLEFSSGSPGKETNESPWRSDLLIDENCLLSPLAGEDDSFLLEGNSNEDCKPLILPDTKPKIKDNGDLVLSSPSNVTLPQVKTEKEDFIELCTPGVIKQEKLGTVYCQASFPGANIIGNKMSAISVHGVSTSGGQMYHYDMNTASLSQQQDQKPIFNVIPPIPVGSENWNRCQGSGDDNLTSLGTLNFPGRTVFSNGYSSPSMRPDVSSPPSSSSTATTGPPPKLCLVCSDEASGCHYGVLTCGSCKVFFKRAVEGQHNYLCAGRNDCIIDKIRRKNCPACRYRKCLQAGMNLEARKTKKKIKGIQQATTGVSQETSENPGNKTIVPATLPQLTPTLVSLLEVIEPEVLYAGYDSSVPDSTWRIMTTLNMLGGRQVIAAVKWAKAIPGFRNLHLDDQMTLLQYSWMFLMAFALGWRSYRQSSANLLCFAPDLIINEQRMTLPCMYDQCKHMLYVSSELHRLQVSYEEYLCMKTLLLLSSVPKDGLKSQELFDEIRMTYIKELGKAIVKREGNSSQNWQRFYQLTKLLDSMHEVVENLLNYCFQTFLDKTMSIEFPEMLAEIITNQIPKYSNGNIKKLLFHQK
# Outline: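 Titration series, up to 92 uM, applied to GRE-bla HeLa cells for 18 h at 37 C. Detection by CCF4 FRET substrate after 2 h at RT.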
# [2] = target: Glucocorticoid receptor (Homo sapiens) (UniProt P04150); experiment: qHTS assay for small molecule antagonists of glucocorticoid receptor signaling (AID 588533; active = well fitted inhibition curve with a large enough effect in the signal ratio, with a control signal flat, not every such curve was filed as active; the % refers to the signal ratio;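 note: cells stimulated with 2 nM dexamethasone as agonist; % is set by controls: 0 for no effect and ±100 for the full control effect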); conditions: HeLa MMTV-bla, GRE beta-lactamase ratio, antagonist mode, 18 h; series mostly up to 76.8 µM
# Outline: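 Antagonist-mode qHTS: compound titrations added to GRE-bla HeLa cells, then dexamethasone 2 nM final; 18 h, 37 C. CCF4 FRET fluorescence normalized to dexamethasone and DMSO; IC50 from Hill fit.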
# [3] = qHTS assay for small molecule antagonists of peroxisome proliferator-activated receptor delta signaling (AID 588535); conditions: HEK293T PPARd-UAS-bla, beta-lactamase FRET ratio, 18 h; 460 nm channel;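 note: cells co-treated with a PPAR-delta agonist as stimulator during compound exposure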
# Outline: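 Reporter: UAS-bla under PPAR-delta response element, HEK293T host. Medium: 2% charcoal/dextran FBS. Dosing: titration, 18 hrs, 37 C. Detection: CCF4, 2 hrs RT, 405 ex/460 and 530 em.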
# [4] = target: Vitamin D3 receptor (Homo sapiens) (UniProt P11473); experiment: qHTS assay for small molecule agonists of vitamin D receptor signaling (AID 588543; calls by dose curve;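 note: 0% = DMSO basal and 100% = reference agonist control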); conditions: HEK293T VDR-UAS-bla, beta-lactamase ratio, 16 h; series mostly up to 76.8 µM
# Vitamin D3 receptor (Homo sapiens), sequence (P11473 whole entry, looked up): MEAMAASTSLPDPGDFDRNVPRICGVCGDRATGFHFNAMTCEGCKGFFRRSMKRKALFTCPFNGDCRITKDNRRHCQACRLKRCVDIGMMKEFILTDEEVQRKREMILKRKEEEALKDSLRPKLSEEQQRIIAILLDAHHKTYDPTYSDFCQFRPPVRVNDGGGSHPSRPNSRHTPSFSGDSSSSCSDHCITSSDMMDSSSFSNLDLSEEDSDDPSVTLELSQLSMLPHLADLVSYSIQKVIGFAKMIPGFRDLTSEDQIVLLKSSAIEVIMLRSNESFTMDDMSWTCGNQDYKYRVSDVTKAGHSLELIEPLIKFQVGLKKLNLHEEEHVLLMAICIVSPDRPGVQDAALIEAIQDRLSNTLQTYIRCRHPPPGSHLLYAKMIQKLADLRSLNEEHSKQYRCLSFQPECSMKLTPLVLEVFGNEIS
# Outline: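 GeneBLAzer VDR-UAS-bla HEK293T cells in 2% charcoal-stripped FBS medium were dosed with compound titrations for 16 h at 37 °C; CCF4 β-lactamase readout (405 nm ex, 460/530 nm em). EC50 and efficacy from Hill fits, normalized to 50 nM calcitriol (100%) and DMSO (0%).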
# [5] = qHTS assay for small molecule agonists of retinoid X receptor alpha signaling (AID 588544; calls by dose curve;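 for activation: 0% = DMSO basal wells and 100% = reference agonist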); conditions: HEK293T RXRa-UAS-bla, beta-lactamase reporter, 18 h; 530 nm emission
# [6] = target: Retinoic acid receptor RXR-alpha (Homo sapiens) (UniProt P19793); experiment: as above; conditions: HEK293T RXRa-UAS-bla, beta-lactamase reporter, 18 h; series mostly up to 76.7 µM
# Retinoic acid receptor RXR-alpha (Homo sapiens), sequence (P19793 whole entry, looked up): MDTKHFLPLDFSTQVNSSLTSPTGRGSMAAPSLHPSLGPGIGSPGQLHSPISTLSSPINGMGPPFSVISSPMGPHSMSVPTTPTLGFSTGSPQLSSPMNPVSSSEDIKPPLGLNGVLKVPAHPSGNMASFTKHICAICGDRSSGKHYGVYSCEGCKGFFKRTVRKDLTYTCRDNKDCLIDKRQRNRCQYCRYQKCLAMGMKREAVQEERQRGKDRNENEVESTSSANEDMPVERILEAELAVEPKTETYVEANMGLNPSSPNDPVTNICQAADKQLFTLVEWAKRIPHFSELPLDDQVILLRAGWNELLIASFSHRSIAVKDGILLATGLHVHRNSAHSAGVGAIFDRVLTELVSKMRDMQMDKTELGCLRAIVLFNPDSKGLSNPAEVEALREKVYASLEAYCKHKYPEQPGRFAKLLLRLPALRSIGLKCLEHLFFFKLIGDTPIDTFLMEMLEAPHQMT
# [7] = qHTS assay for small molecule antagonists of retinoid X receptor alpha signaling (AID 588546; active = well fitted inhibition curve with a large enough effect in the signal ratio, with a control signal flat, not every such curve was filed as active; the % refers to the signal ratio;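 note: cells stimulated with 9-cis-retinoic acid as agonist; % is set by controls: 0 for no effect and ±100 for the full control effect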); conditions: HEK293T RXRa-UAS-bla, beta-lactamase ratio, antagonist mode; measured here: W530 green channel, cytotoxicity proxy
# Outline: (§1)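 Beta-lactamase reporter inhibition, read as CCF4 fluorescence ratio (ex 405, em 460/530 nm) after 2 h at RT. HEK293T UAS-bla cells, 2500/well, were stimulated with 9-cis-RA at 500 or 100 nM final alongside test compound for 18 h at 37 C.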
# [8] = target: Retinoic acid receptor RXR-alpha (Homo sapiens) (UniProt P19793); experiment: as above; conditions: HEK293T RXRa-UAS-bla, beta-lactamase ratio, antagonist mode
# Outline: as §1
# [9] = qHTS assay for small molecule agonists of the antioxidant response element (ARE) signaling pathway (AID 651741; active = well fitted activation curve with a large enough effect in the signal ratio; the % refers to the signal ratio; note: potency is the fitted concentration of half-maximal effect; for activation: % of control where 0% means no effect); conditions: HepG2 ARE-bla reporter, beta-lactamase FRET ratio, 16 h; series mostly up to 96 µM
# Outline: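 Compounds in DMSO are pinned onto HepG2 ARE-bla cells (2,000/well) that were preincubated 5 h; plates stay 16 h at 37 C, then beta-lactamase activity is detected with LiveBLAzer B/G substrate by fluorescence.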
# [10] = qHTS assay for small molecule activators of the p53 signaling pathway (AID 651743; active = well fitted activation curve with a large enough effect in the signal ratio, not every such curve was filed as active; the % refers to the signal ratio; note: % of control where 0% means no effect); conditions: HCT-116 p53RE-bla, beta-lactamase FRET ratio, 16 h; activation: stronger effect = higher value
# Outline: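 Cell-based beta-lactamase reporter (p53 response elements, HCT-116 background). After a 5-hour preincubation, cells received compound for 16 hours at 37 C; substrate development ran 2 hours at room temperature.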
# [11] = qHTS assay for environmental chemicals that activate the Aryl hydrocarbon Receptor (AhR) signaling pathway (AID 651777); conditions: 1A2-DRE human hepatoma cells, luciferase, 24 h; activation: stronger effect = higher value; note: % of control where 0% means no effect; nearly all actives have a fitted effect of over 15% in size
# Outline: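 Reporter gene assay: hepatoma cells with DRE/CYP1A2-luciferase, 24 hr compound incubation at 37 C, 5% CO2, luminescence after One-Glo (30 min, RT).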
# [12] = target: Peroxisome proliferator-activated receptor alpha (Homo sapiens) (UniProt Q07869); experiment: qHTS assay for small molecule agonists of the peroxisome proliferator-activated receptor alpha (PPARalpha) signaling pathway (AID 651778); conditions: PathHunter PPARalpha complementation, chemiluminescence, 6 h; max response: stronger effect = higher value; note: % of control where 0% means no effect
# Peroxisome proliferator-activated receptor alpha (Homo sapiens), sequence (Q07869 whole entry, looked up): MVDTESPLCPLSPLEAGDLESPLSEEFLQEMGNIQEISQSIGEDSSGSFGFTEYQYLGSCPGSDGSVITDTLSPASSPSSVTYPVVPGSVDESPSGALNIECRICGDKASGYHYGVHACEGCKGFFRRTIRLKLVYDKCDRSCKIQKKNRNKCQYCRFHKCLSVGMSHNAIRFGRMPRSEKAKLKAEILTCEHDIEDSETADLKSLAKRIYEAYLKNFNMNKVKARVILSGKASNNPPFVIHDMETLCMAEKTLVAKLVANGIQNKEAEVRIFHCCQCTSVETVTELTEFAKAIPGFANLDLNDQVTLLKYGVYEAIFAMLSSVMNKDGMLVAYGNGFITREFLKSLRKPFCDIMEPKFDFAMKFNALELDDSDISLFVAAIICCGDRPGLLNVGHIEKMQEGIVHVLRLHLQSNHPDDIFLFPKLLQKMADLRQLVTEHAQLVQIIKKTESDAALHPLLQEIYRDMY
# Outline: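 Cells plated at 2,000/well and held overnight at 37 C, 5% CO2, then compound added by pin tool for 6 hr; after PathHunter detection reagent and 60 min at room temperature, chemiluminescence from enzyme complementation was read.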
# [13] = qHTS assay for small molecule agonists of the antioxidant response element (ARE) signaling pathway measured by Nrf2-dependant transcriptional activity (AID 720636; active = well fitted curve in the direction sought with a large enough effect in the repeat runs; an effect the other way counts as inactive or inconclusive; note: potency is the fitted concentration of half-maximal effect;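 for activation: HepG2 cells with an ARE-driven luciferase reporter; % of control where 0% means no effect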); conditions: ARE-luc HepG2, Nrf2 luciferase reporter, 16 h; series mostly up to 92.4 µM
# Outline: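 Nrf2-dependent transcription is measured in ARE-luc HepG2 cells: compound is applied for 16 hr at 37 C after a 6 hr attachment period, and luciferase activity is quantified by luminescence using ONE-Glo.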
# [14] = qHTS assay for small molecule agonists of the antioxidant response element (ARE) signaling pathway measured by Nrf2-dependant transcriptional activity - cell viability counter screen (AID 720653; active = well fitted curve in the direction sought with a large enough effect in the repeat runs; an effect the other way counts as inactive or inconclusive; note: % is set by controls: 0 for no effect and ±100 for the full control effect); conditions: ARE-bla HepG2 viability, CellTiter-Glo ATP luminescence, 16 h; max response: stronger effect = lower value
# Outline: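 ARE-bla HepG2 cells (2,000/well) rested 5 hrs at 37C/5% CO2, then exposed to compounds in DMSO for 16 hrs. Viability was read in the same wells as intracellular ATP by luminescence, 30 min at room temperature after reagent addition.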
# [15] = qHTS assay for cell viability of HEK293 cells (AID 743288); conditions: ATP luminescence (CellTiter-Glo), 18 h; max response: stronger effect = lower value; note: % is set by controls: 0 for no effect and ±100 for the full control effect; nearly all actives have a fitted effect of over 50% in size
# Outline: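 Parental HEK293 cells were seeded at 2,000 cells/well, rested at least 5 h at 37 C, then exposed to compounds in DMSO for 18 h at 37 C. Viability was read as ATP-dependent luciferase luminescence after 30 min at room temperature.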
# [16] = qHTS assay for cell viability of the p53RE-bla HCT-116 cell line (AID 743292); conditions: p53RE-bla HCT-116 viability, ATP luminescence, 16 h; series mostly up to 95 µM; note: % is set by controls: 0 for no effect and ±100 for the full control effect; nearly all actives have a fitted effect of over 55% in size
# Outline: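 ATP-based luminescence, 16 h compound exposure at 37 C, p53RE-bla HCT-116 cells at 4,000/well.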
# [17] = target: Nuclear receptor subfamily 1 group I member 2 (Rattus norvegicus) (UniProt Q9R1A7); experiment: qHTS assay for small molecule activators of the rat pregnane X receptor (rPXR) signaling pathway (AID 651751; call rule not given here; note: 0% is about no effect); conditions: rPXR reporter cells, luciferase (One-Glo), 24 h
# Nuclear receptor subfamily 1 group I member 2 (Rattus norvegicus), sequence (Q9R1A7 whole entry, looked up): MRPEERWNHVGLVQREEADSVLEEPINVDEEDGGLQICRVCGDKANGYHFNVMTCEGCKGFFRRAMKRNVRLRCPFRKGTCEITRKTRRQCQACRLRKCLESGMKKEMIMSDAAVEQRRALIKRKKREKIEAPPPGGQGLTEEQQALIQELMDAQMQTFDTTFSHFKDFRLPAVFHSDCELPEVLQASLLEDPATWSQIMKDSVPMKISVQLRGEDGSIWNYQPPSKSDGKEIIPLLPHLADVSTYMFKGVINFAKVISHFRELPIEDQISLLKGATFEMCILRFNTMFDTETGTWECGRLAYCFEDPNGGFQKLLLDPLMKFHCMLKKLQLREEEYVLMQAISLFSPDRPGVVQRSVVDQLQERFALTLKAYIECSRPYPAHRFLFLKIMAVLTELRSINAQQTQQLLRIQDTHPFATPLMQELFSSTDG
# [18] = qHTS assay for small molecule activators of the human pregnane X receptor (PXR) signaling pathway (AID 720659; call rule not given here; note: 0% is about no effect); conditions: DPX-2 HepG2 CYP3A4-luciferase, 24 h; series mostly up to 92.3 µM
# [19] = target: Vitamin D3 receptor (Homo sapiens) (UniProt P11473); experiment: qHTS assay for small molecule antagonists of vitamin D receptor signaling (AID 588541; calls by dose curve;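 note: receptor activated by calcitriol during compound treatment; % is set by controls: 0 for no effect and ±100 for the full control effect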); conditions: HEK293T VDR-UAS-bla, beta-lactamase ratio, antagonist mode; series mostly up to 76.7 µM
# Outline: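 VDR-UAS-bla HEK293T cells (2000/well, 2% charcoal-stripped FBS) were treated with titrated compounds plus 1-alpha,25-dihydroxyvitamin D3 (50 nM or 3 nM final) for 16 h at 37 C. CCF4 beta-lactamase fluorescence was read; Hill fits gave IC50.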
# [20] = target: Thyroid hormone receptor beta (Homo sapiens) (UniProt P10828); experiment: qHTS assay for small molecule agonists of thyroid hormone receptor beta signaling (AID 588545; calls by dose curve;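 note: 0% = DMSO only and 100% = 10 nM T3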); conditions: TR-UAS-bla GripTite HEK 293, beta-lactamase ratio, agonist mode, 18 h; series mostly up to 76.7 µM
# Thyroid hormone receptor beta (Homo sapiens), sequence (P10828 whole entry, looked up): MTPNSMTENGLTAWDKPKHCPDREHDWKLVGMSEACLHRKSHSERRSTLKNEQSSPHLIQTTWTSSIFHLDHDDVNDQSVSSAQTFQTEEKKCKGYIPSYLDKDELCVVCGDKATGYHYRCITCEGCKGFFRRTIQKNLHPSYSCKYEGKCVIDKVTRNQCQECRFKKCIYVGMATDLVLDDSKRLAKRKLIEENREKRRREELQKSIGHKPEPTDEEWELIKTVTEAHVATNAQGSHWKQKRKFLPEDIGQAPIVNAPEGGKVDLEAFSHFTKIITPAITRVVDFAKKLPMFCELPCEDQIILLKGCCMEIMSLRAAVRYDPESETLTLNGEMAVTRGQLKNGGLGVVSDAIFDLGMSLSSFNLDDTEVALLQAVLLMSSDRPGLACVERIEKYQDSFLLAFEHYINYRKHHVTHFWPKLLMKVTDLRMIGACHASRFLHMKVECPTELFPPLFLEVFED
# Outline: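 Beta-lactamase reporter activity under TR response element control is measured in HEK 293 cells after 18 hrs compound exposure. Signal is ratiometric CCF4 fluorescence, 460/530 nm.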
SMILES,activation [1],Potency [2],max response [3],outcome [4],max response [5],Potency [6],max response [7],max response [8],Potency [9],activation [10],activation [11],max response [12],Potency [13],max response [14],max response [15],Potency [16],max response [17],outcome [18],Potency [19],Potency [20]
Cc1ccc2c(c1)C(=O)OC2=O,-1.62% (inactive),inactive,33.6%,inactive,-13.4%,inactive,-9.63%,-14.4% (inactive),inactive,-6.05% (inactive),2.38% (inactive),-2.31% (inactive),inactive,-8.54% (inactive),-7.63% (inactive),inactive,0.0212% (inactive),inactive,–,–
COC(OC)(C(=O)c1ccccc1)c1ccccc1,-8.93% (inactive),inactive,13.5%,inactive,-1.48%,inactive,-15.2%,-6.2% (inactive),inactive,–,1.33% (inactive),-0.253% (inactive),inactive,5.37% (inactive),-5.41% (inactive),inactive,3.76% (inactive),inactive,inactive,inactive
Oc1ccc2ccccc2c1N=Nc1ccccc1,–,–,–,–,–,–,-13.8%,-15.2% (inactive),3.06 µM (active),–,–,–,9.69 µM (active),-25.3% (inactive),-20.8% (inactive),inactive,5.24% (inactive),–,–,inactive
CC(C)C(=O)OC(=O)C(C)C,-15% (inactive),inactive,1.13%,inactive,-11.3%,inactive,-12.1%,-4.54% (inactive),–,-7.19% (inactive),–,-0.54% (inactive),inactive,-7.37% (inactive),-4.79% (inactive),inactive,-1.65% (inactive),–,inactive,–
CC(C)CC(C)(O)C#CC(C)(O)CC(C)C (stereo not given),4.46% (inactive),inactive,–,inactive,10.7%,inactive,-0.0198%,-21.9% (inactive),inactive,1.9% (inactive),0.133% (inactive),-1.54% (inactive),–,-3.69% (inactive),-6.63% (inactive),inactive,–,–,inactive,inactive
CC1=CC(=O)CC(C)(C)C1,-9.62% (inactive),inactive,13.3%,inactive,-20.2%,inactive,-3.41%,-18.4% (inactive),–,0.625% (inactive),0.188% (inactive),–,inactive,-10.2% (inactive),-2.87% (inactive),inactive,1.52% (inactive),inactive,inactive,–
